PubChem BioAssay (NCATS)
Values joined by “and” are separate entries in the source; they are usually repeats but may differ in a detail not shown here. Identical values can stand only once. Inconclusive results are not listed. Active and inactive are the calls of the source. Unless noted, calls follow the shape of the full dose curve.

How the values were obtained:
[1] = target: Estrogen receptor (Homo sapiens) (UniProt P03372); assay: qHTS assay for small molecule antagonists of estrogen receptor alpha signaling (AID 588513; active = well fitted curve in the direction sought with a large enough effect in the signal ratio, with a control signal flat, not every such curve was filed as active; the % refers to the signal ratio; also: % is scaled to controls: 0 for no effect and ±100 for the full control effect)
Estrogen receptor (Homo sapiens), sequence (P03372 whole entry, looked up): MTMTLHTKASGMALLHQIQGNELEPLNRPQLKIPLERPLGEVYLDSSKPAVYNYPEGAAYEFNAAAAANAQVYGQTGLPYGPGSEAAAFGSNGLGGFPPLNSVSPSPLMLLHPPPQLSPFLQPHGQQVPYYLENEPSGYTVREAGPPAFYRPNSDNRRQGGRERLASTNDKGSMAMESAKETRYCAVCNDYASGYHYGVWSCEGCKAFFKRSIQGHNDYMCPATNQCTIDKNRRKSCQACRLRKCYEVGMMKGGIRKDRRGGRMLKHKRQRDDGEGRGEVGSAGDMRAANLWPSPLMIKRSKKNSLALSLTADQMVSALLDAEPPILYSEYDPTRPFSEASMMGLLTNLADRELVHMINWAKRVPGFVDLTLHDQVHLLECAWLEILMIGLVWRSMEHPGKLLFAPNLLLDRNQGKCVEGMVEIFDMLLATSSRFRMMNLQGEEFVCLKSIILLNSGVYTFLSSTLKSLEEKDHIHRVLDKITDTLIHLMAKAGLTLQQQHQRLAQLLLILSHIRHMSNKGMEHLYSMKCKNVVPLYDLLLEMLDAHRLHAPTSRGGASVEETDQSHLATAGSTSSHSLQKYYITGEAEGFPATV
Summary of the method: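 Fluorescence from CCF4 substrate after 2 h at room temperature gave reporter activity; cells had been exposed to compound and 0.5nM 17-beta-estradiol for 18 h at 37 C. Hill-equation fitting yielded IC50 and maximal response.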

[2] = target: Peroxisome proliferator-activated receptor gamma (Homo sapiens) (UniProt P37231); assay: qHTS assay for small molecule antagonists of peroxisome proliferator-activated receptor gamma signaling (AID 588537; active = well fitted inhibition curve with a large enough effect in the signal ratio, with a control signal flat, not every such curve was filed as active; the % refers to the signal ratio;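 also: reporter cells co-stimulated with 50 nM rosiglitazone agonist during compound treatment; % of control where 0% means no effect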)
Peroxisome proliferator-activated receptor gamma (Homo sapiens), sequence (P37231 whole entry, looked up): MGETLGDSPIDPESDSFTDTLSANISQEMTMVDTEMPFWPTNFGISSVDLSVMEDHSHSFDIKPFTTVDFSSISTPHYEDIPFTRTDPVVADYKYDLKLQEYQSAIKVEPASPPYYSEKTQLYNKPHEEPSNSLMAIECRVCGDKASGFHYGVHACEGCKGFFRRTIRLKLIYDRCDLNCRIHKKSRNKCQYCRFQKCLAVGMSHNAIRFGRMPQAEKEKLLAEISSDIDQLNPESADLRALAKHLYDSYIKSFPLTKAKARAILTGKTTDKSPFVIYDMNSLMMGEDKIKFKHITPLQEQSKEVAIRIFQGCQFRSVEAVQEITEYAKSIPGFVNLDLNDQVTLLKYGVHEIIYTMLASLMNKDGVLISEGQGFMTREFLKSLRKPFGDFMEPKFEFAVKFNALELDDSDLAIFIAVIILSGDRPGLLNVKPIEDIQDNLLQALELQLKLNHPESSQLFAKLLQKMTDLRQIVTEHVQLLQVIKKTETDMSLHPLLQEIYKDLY
Summary of the method: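 We seeded GeneBLAzer HEK293 reporter cells at 3000 per well, allowed 6-6.5 h attachment at 37 C, then co-treated with test compound titrations and 50 nM rosiglitazone overnight (16 h). Inhibition was quantified from 460/530 nm emission ratios.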

[3] = target: Vitamin D3 receptor (Homo sapiens) (UniProt P11473); assay: qHTS assay for small molecule antagonists of vitamin D receptor signaling (AID 588541); also: potency is read from the fitted curve at half-maximal effect
Vitamin D3 receptor (Homo sapiens), sequence (P11473 whole entry, looked up): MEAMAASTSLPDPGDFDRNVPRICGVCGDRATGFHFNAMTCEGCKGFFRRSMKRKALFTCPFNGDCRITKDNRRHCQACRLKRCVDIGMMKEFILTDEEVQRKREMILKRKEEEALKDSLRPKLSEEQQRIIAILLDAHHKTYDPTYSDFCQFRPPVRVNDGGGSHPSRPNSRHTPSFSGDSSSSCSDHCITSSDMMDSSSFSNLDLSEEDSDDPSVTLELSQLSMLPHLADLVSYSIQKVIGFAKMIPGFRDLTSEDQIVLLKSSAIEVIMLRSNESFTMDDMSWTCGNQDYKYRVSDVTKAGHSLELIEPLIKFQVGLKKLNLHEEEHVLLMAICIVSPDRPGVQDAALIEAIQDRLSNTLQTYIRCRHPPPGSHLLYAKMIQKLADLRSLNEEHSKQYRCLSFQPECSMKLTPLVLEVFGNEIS
Summary of the method: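 VDR-UAS-bla HEK293T cells (2000/well, 2% charcoal-stripped FBS) were treated with titrated compounds plus 1-alpha,25-dihydroxyvitamin D3 (50 nM or 3 nM final) for 16 h at 37 C. CCF4 beta-lactamase fluorescence was read; Hill fits gave IC50.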

[4] = qHTS assay for small molecule agonists of the antioxidant response element (ARE) signaling pathway (AID 651741; active = well fitted activation curve with a large enough effect in the signal ratio; the % refers to the signal ratio; also: potency is read from the fitted curve at half-maximal effect; as to activation: % of control where 0% means no effect)
Summary of the method: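 Compounds in DMSO are pinned onto HepG2 ARE-bla cells (2,000/well) that were preincubated 5 h; plates stay 16 h at 37 C, then beta-lactamase activity is detected with LiveBLAzer B/G substrate by fluorescence.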

[5] = qHTS assay for small molecule activators of the human pregnane X receptor (PXR) signaling pathway (AID 720659; call rule not given here; also: 0% is about no effect)
[6] = target: Androgen receptor (Homo sapiens) (UniProt P10275); assay: qHTS assay for small molecule agonists of androgen receptor signaling (AID 588515; active = well fitted curve in the direction sought with a large enough effect in the signal ratio, with a control signal flat; the % refers to the signal ratio; also: % is scaled to controls: 0 for no effect and ±100 for the full control effect); conditions: AR-UAS-bla HEK293, beta-lactamase ratio, agonist 16 h; stronger effect = higher value
Androgen receptor (Homo sapiens), sequence (P10275 whole entry, looked up): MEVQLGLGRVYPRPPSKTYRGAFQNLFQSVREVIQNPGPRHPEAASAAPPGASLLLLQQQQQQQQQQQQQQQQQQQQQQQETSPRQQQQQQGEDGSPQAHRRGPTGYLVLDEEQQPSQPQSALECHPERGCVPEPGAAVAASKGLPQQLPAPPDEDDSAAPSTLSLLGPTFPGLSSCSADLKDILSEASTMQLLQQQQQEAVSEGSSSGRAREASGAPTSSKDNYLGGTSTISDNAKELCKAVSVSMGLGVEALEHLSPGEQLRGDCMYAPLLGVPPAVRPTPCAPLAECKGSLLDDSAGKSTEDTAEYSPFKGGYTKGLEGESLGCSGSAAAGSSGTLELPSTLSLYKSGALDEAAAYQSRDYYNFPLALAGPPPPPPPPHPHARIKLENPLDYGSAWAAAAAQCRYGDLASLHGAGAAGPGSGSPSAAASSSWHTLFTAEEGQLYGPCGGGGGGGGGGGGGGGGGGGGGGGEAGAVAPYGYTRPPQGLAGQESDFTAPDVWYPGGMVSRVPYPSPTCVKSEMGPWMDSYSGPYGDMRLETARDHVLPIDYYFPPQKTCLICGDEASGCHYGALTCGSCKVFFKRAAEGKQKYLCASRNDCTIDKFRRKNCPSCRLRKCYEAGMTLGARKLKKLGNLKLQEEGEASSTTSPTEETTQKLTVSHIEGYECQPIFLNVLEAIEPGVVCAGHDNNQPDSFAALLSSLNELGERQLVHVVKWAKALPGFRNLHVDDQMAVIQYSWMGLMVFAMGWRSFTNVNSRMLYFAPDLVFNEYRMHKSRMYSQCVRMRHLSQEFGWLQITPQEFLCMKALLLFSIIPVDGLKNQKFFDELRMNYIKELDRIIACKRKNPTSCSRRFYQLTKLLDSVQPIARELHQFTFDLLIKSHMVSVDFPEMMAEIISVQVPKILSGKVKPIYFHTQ
Summary of the method: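 EC50 and efficacy came from Hill fits of titrations (up to 92 uM) normalized to 30 nM R1881 as 100% and DMSO as 0%. Compound exposure was 16 h at 37 C on AR-UAS-bla HEK293 cells, with a 405/460/530 nm CCF4 fluorescence read.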

[7] = target: Androgen receptor (Homo sapiens) (UniProt P10275); assay: qHTS assay for small molecule antagonists of androgen receptor signaling (AID 588516; active = well fitted curve in the direction sought with a large enough effect in the signal ratio, with a control signal flat, not every such curve was filed as active; the % refers to the signal ratio; also: % is scaled to controls: 0 for no effect and ±100 for the full control effect)
Summary of the method: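 Cells were plated and incubated 5 h, compounds added in titration, then R1881 (10 nM final) as agonist. After 16 h at 37 C, CCF4 substrate was loaded for 2 h at room temperature and fluorescence measured.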

[8] = target: Bile acid receptor (Homo sapiens) (UniProt Q96RI1); assay: qHTS assay for small molecule antagonists of farnesoid X receptor signaling (AID 588526); also: % is scaled to controls: 0 for no effect and ±100 for the full control effect
Bile acid receptor (Homo sapiens), sequence (Q96RI1 whole entry, looked up): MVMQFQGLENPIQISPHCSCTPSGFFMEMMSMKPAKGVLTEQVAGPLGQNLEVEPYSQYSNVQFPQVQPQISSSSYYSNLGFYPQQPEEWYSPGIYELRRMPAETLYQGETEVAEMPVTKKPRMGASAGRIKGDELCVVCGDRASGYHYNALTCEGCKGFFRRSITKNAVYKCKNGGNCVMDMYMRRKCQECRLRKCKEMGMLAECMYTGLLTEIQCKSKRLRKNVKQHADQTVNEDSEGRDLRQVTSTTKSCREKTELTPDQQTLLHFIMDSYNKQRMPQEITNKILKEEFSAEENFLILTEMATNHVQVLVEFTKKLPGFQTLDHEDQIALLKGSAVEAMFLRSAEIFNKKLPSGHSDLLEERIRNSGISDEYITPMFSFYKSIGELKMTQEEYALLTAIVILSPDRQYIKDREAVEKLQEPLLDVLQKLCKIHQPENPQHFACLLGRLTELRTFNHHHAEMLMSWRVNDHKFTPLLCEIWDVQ
Summary of the method: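 Concentration-response titrations were fitted to the Hill equation for half-maximal inhibition and maximal response, with data normalised to 50 uM chenodeoxycholic acid and DMSO control wells. Cells: FXR-UAS-bla HEK293T, dialyzed FBS.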

[9] = target: Bile acid receptor (Homo sapiens) (UniProt Q96RI1); assay: qHTS assay for small molecule agonists of farnesoid X receptor signaling (AID 588527); conditions: HEK293T FXR-UAS-bla, beta-lactamase ratio, 16 h; activation: stronger effect = higher value;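 also: series mostly up to about 77 µM; 0% = vehicle basal and 100% = reference agonist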
Summary of the method: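 Agonist-mode beta-lactamase reporter in GeneBLAzer FXR-UAS-bla HEK293T cells, titration up to 92 uM, 16 h exposure at 37 C, CCF4 fluorescence. Response scaled to DMSO (0%) and 100 uM chenodeoxycholic acid (100%), then Hill-fitted for EC50 and efficacy.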

[10] = qHTS assay for small molecule activators of the nuclear factor-kappa B (NF-kB) signaling pathway (AID 651749; active = well fitted activation curve with a large enough effect in the signal ratio; the % refers to the signal ratio; also: series mostly up to about 77 µM; % of control where 0% means no effect); conditions: NF-kB-bla ME-180 cells, beta-lactamase FRET ratio, 16 h; activation: stronger effect = higher value
Summary of the method: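 Screening used 2,000 ME-180 reporter cells per well exposed to pinned compound (23 nL) or DMSO; after 16 hr at 37C, beta-lactamase expression under NF-kB control was assessed through FRET.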

[11] = qHTS assay for small molecule antagonists of peroxisome proliferator-activated receptor delta signaling (AID 588535; active = well fitted inhibition curve with a large enough effect in the signal ratio, with a control signal flat, not every such curve was filed as active; the % refers to the signal ratio;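 as to max response: cells co-treated with a PPAR-delta agonist as stimulator during compound exposure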); conditions: HEK293T PPARd-UAS-bla, beta-lactamase FRET ratio, 18 h; 460 nm channel
Summary of the method: (§1)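 Reporter: UAS-bla under PPAR-delta response element, HEK293T host. Medium: 2% charcoal/dextran FBS. Dosing: titration, 18 hrs, 37 C. Detection: CCF4, 2 hrs RT, 405 ex/460 and 530 em.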

[12] = target: Peroxisome proliferator-activated receptor delta (Homo sapiens) (UniProt Q03181); assay: as above
Peroxisome proliferator-activated receptor delta (Homo sapiens), sequence (Q03181 whole entry, looked up): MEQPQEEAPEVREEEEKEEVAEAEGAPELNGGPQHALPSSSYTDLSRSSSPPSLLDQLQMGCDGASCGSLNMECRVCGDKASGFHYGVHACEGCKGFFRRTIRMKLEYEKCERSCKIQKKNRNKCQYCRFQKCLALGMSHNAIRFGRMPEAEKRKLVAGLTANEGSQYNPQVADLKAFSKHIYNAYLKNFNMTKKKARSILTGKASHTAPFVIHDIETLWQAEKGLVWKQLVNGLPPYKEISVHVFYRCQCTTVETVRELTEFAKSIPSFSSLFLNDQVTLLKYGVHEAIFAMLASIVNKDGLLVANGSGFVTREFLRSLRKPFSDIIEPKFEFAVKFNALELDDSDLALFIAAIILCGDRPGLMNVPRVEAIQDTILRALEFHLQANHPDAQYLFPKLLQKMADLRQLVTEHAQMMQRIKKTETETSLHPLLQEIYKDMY
Summary of the method: as §1

COc1nc(C)nc(NC(=O)NS(=O)(=O)c2ccccc2Cl)n1
inactive: Potency [1] | Potency [2] | Potency [3] | Potency [4] | outcome [5]

COc1ccc(-c2ccccc2)cc1NNC(=O)OC(C)C
inactive: activation [6] -16.7% | Potency [7] | Potency [8] | activation [9] 1.06% | Potency [2] | Potency [3] | activation [10] -0.684% | outcome [5]
active: Potency [4] 54.5 µM

Cc1c(F)c(F)c(COC(=O)C2C(/C=C(\Cl)C(F)(F)F)C2(C)C)c(F)c1F (stereo not drawn)
inactive: Potency [1] | Potency [8] | activation [9] 0.0589% | Potency [12] | Potency [2] | Potency [3]
-17%: max response [11]

CNC(=O)O/N=C(\SC)C(=O)N(C)C
22.2%: max response [11]
inactive: Potency [1] | activation [6] -0.759% | Potency [7] | Potency [12] | Potency [3] | activation [10] -1.34% | outcome [5]

CCSC(C)CC1CC(=O)C(/C(CC)=N/OC/C=C/Cl)=C(O)C1 (stereo not drawn)
inactive: Potency [1] | activation [6] 3.31% | Potency [8] | activation [9] 0.0799% | Potency [12] | Potency [2] | Potency [3] | activation [10] 0.614%
62.4%: max response [11]

CC(C)CCCCCCOC(=O)c1ccccc1C(=O)OCCCCCCC(C)C
-6.95%: max response [11]
inactive: activation [6] 13.4% | Potency [7] | Potency [8] | activation [9] 0.284% | Potency [12] | Potency [3] | Potency [4] | activation [10] 2.38% | outcome [5]

O=C(Nc1ccccc1)Nc1ccnc(Cl)c1
inactive: activation [6] 10.1% | Potency [7] | Potency [8] | activation [9] -3.44% | Potency [2] | Potency [3] | activation [10] -0.762%

Cc1ccccc1C(=O)Nc1cccc(OC(C)C)c1
inactive: Potency [1] | activation [6] -11.5% | Potency [12] | activation [10] 0.221%
10.6%: max response [11]

C/C(=N\NC(=O)Nc1cc(F)cc(F)c1)c1ncccc1C(=O)O
inactive: Potency [1] | Potency [8] | activation [9] -2.37% and 0.898% | Potency [2] | Potency [4]

COP(=O)(OC)Oc1ccc([N+](=O)[O-])cc1
inactive: Potency [1] | activation [9] 5.22% | outcome [5]

COP(=O)(OC)OC(Br)C(Cl)(Cl)Br (stereo not drawn)
active: Potency [3] 44.7 µM | Potency [4] 24.3 µM
inactive: activation [6] 4.22% | Potency [8] | Potency [12] | Potency [2]
-79.2%: max response [11]

O=C1c2ccccc2C(=O)C1C(=O)C(c1ccccc1)c1ccc(Cl)cc1 (stereo not drawn)
65.6%: max response [11]
active: Potency [4] 54.5 µM
inactive: activation [6] -4.67% | Potency [12] | Potency [3] | activation [10] -3.47%

COC[C@H](C)N(C(=O)CCl)c1c(C)csc1C
inactive: Potency [8] | activation [9] -0.72% | Potency [12] | Potency [3] | activation [10] -0.69%
active: Potency [4] 19.3 µM
-36.8%: max response [11]

Cc1cc(Cl)ccc1OCC(=O)O
inactive: activation [6] -0.462% and -10.2% | Potency [7] | Potency [3] | outcome [5]

CC(C)=CC1[C@H](C(=O)OCc2cccc(Oc3ccccc3)c2)C1(C)C (stereo partly drawn)
inactive: Potency [8] | activation [9] -3.66% | Potency [12] | Potency [3]
26%: max response [11]

C#CCN1C(=O)COc2cc(F)c(N3C(=O)C4=C(CCCC4)C3=O)cc21
inactive: activation [6] 8.69% | Potency [7] | Potency [3] | activation [10] -1.45% | outcome [5]

CNC(=O)Oc1cc(C)c(SC)c(C)c1
12.6%: max response [11]
active: Potency [4] 27.3 µM
inactive: activation [6] 1.32% | Potency [7] | activation [9] 5.14% | Potency [12] | Potency [2] | Potency [3] | activation [10] -0.568%

CCCCOCN(C(=O)CCl)c1c(CC)cccc1CC
inactive: Potency [8] | activation [9] -0.328% | activation [10] -3.81%
active: Potency [4] 24.3 µM

O=[N+]([O-])Nc1nccn1Cc1ccc(Cl)nc1
19.2%: max response [11]
inactive: activation [6] 20.9% | Potency [7] | Potency [8] | Potency [12] | Potency [2] | activation [10] -1.97% | outcome [5]

CCOC(=O)C(Cl)Cc1cc(-n2nc(C)n(C(F)F)c2=O)c(F)cc1Cl (stereo not drawn)
inactive: Potency [8] | activation [9] 1.1% | Potency [12] | Potency [3] | activation [10] -0.796% | outcome [5]
64.4%: max response [11]

Cc1[nH]c(=O)n(C(C)(C)C)c(=O)c1Cl
inactive: activation [6] 0.796% | Potency [7] | Potency [8] | activation [9] 0.517% | Potency [2] | activation [10] -0.578% | outcome [5]

COc1cc(OC)nc(NC(=O)NS(=O)(=O)c2ncccc2OCC(F)(F)F)n1
inactive: Potency [8] | activation [9] 0.378% | Potency [12] | Potency [2] | Potency [3] | Potency [4] | activation [10] -0.186%
-5.67%: max response [11]

CCC(C)(NC(=O)c1cc(Cl)c(C)c(Cl)c1)C(=O)CCl (stereo not drawn)
31.6%: max response [11]
inactive: Potency [8] | activation [9] -3.52% | Potency [12] | activation [10] -0.168%

COP(=S)(OC)Oc1nc(Cl)c(Cl)cc1Cl
inactive: Potency [8] | activation [9] 0.351% | outcome [5]
active: Potency [4] 27.3 µM

Clc1ccc(-c2cc(Cl)c(Cl)cc2Cl)cc1Cl
inactive: activation [6] -4.76% | activation [9] 4.78% | Potency [3] | outcome [5]
